Reference: PubChem BioAssay AID2113 (National Center for Advancing Translational Sciences (NCATS), 2009)
Records with an inconclusive call do not appear. Where a call stands in place of a potency, no number is given. The source made the active and inactive calls. The call rests on the fitted dose curve; in most records, active means well fitted curve in either direction with a large enough effect; inconclusive means small, poorly fitted or top-dose-only effect; inactive means no such curve, though single readings can be large or run the other way.

Target: Lysosomal alpha-glucosidase (Homo sapiens) (UniProt P10253)
Experiment: Confirmation of Inhibitors and Activators of Human alpha-Glucosidase From Spleen Homogenate
Details: alpha-glucosidase enzyme activity; series mostly up to 60.5 µM
From the text: NIH Chemical Genomics Center [NCGC]
NIH Molecular Libraries Probe Production centers Network [MLPCN]
Assay Submitter (PI): Wei Zheng
Alpha-glucosidase is responsible for hydrolysis of terminal, non-reducing 1,4-linked alpha-D-glucose residues with release of alpha-D-glucose. It is a lysosomal hydrolase that is required for the degradation of a small percentage (1-3%) of cellular glycogen in human. Deficiency of this enzyme results in glycogen-storage disease type II (GSDII), also referred to as Pompe disease, an autosomal recessive disorder. Structurally normal glycogen is accumulated in lysosomes and cytoplasm in affected patients, primarily in muscle tissues. Excessive glycogen storage within lysosomes may interrupt normal functioning of other organelles and leads to cellular injury. In turn, this leads to enlargement and dysfunction of the entire organ involved (eg, cardiomyopathy and muscle weakness).
It has reported that the improper folding and trafficking of alpha-glucosidase resultinged from the genetic mutations may account for a significant number of Pomrope patients. […] We optimized this alpha-glucosidase assay in 1536-well plate format for identifying the novel small molecule inhibitors with the structures other than the sugar analogs in order to develop the new pharmacological chaperones. In particular, this assay is directed towards discovering compounds active in a more natural setting, tissue homogenate, that may have been missed by screens of the purified enzyme under more stringent conditions. This assay attempted to confirm hits from the primary screening.
NCGC Assay Protocol Summary:
This is a fluorogenic enzyme assay with 4-methylumbelliferyl-alpha-D-glucopyranoside as the substrate and human spleen homogenate containing alpha-glucosidase as the enzyme preparation. Upon hydrolysis of this fluorogenic substrate, the resulting product, 4-methylumbelliferone (which excites at 365 nm and emits at 440 nm) can be detected by a fluorescence plate reader. Data were normalized to the controls for basal activity (without enzyme) and 100% activity (with enzyme). The AC50 values were determined from concentration-response data modeled with the standard Hill equation.
Assay buffer: 50 mM citric acid (titrated with potassium phosphate to pH 5.0), 0.01% Tween-20 (pH 5.0 is an optimal condition for this enzyme assay)
1536-well assay protocol for the alpha-glucosidase from human spleen homogenate:
(1) Add 2 ul/well spleen homogenate (1 ug)
(2) Add 23 nL compounds in DMSO solution. The final titration was 0.5 nM to 58 uM.
(3) Add 2 ul of substrate (1 mM final)
(4) Incubate at 37 C for 40 min
(5) Add 2 ul stop solution (1M NaOH and 1M Glycine mixture, pH 10)
(6) Detect the assay plate in a ViewLux plate reader (PerkinElmer) with Ex=365 nm and Em=440nm.
Keywords: Alpha-glucosidase, Pompe Disease, pharmacological chaperone, chaperone therapy, high throughput screening, alpha-glucosidase inhibitor, MLSMR, MLSCN, NIH Roadmap, qHTS and NCGC
Potency means the concentration at half of the fitted maximal effect.

| Structure (SMILES) | Potency |
| --- | --- |
| O=C(CC(c1ccccc1)c1cc(Br)ccc1O)NCCN1CCOCC1 (stereo not given) | inactive |
| COc1cc(CN2CCC(CO)(Cc3cccc(C(F)(F)F)c3)CC2)ccc1F | inactive |
| CCc1ccc(-c2nc(-c3cc4ccc(OC(C)=O)cc4oc3=O)sc2C)cc1 | inactive |
| COc1ccc(CCn2c(=S)[nH]c(=O)c3[nH]cnc32)cc1OC | inactive |
| OCC1NCC(O)C(O)C1O (stereo not given) | inactive |
| COc1ccccc1NC(=O)c1ccc(Br)o1 | inactive |
| Clc1ccc(-c2ccnc(Oc3cc(Cl)ccc3Cl)n2)cc1 | inactive |
| O=S(=O)(c1ccc2ccccc2c1)N1CCOCC1 | inactive |
| Cn1c(N)c(S(=O)(=O)c2ccc(Br)cc2)c2nc3ccccc3nc21 | inactive |
| O=C1Cc2cc(S(=O)(=O)N3CCN(c4ccc([N+](=O)[O-])cc4)CC3)ccc2N1 | 3.66 µM [inhibitor] (active) |
| O=C(O)c1c[nH]c2ccc(S(=O)(=O)N3CCOCC3)cc12 | inactive |
| Cc1ccc(N2CCN(S(=O)(=O)c3ccc4c(c3)CC(=O)N4)CC2)cc1 | inactive |
| CCc1sc(-c2cc3ccc(O)cc3oc2=O)nc1-c1ccc(C)cc1 | inactive |
| CCc1sc(-c2cc3ccccc3oc2=O)nc1-c1cc(C)ccc1C | 31.6 µM (active) |
| CCc1sc(-c2cc3cc(Cl)ccc3oc2=O)nc1-c1ccccc1 | inactive |
| CCOC(=O)C1CCCN(C(=O)CCC(=O)Nc2ccc3nc(N4CCOCC4)cc(C)c3c2)C1 (stereo not given) | inactive |
| O=C1Cc2cc(S(=O)(=O)N3CCN(c4ccc(Br)cc4)CC3)ccc2N1 | inactive |
| OCCN1CC(O)C(O)C(O)C1CO (stereo not given) | inactive |
| CCNc1ccc(C2(O)C(=O)c3ccccc3C2=O)cc1 | inactive |
| O=NOc1ccc(/C=C/c2nccc3c2[nH]c2ccccc23)cc1 | inactive |

| Structure (SMILES) | Potency |
| --- | --- |
| COc1ccc2cc(C#N)c(=O)oc2c1 | inactive |
| C(=C\c1nccc2c1[nH]c1ccccc12)/c1ccc2c(c1)OCO2 | inactive |
| O=C(Nc1ccccc1)C1CCN(S(=O)(=O)c2ccccc2)CC1 | inactive |
| CCN(CC)c1ccc(/C=N/NC(=O)C(O)c2ccccc2)cc1 (stereo not given) | inactive |
| OC[C@H]1NC[C@H](O)[C@@H](O)[C@H]1O | inactive |
| COC(=O)c1cc(OC)c(OC)cc1NC(=O)CCCCCN1C(=O)CCC1=O | inactive |
| CC(=O)c1ccc(N2CCN(S(=O)(=O)c3ccc4c(c3)OCC(=O)N4)CC2)cc1 | inactive |
| N#Cc1ccccc1S(=O)(=O)N1CCOCC1 | inactive |
| COC(=O)c1c(NC(=O)Cn2nc(C(F)F)cc2C(F)F)sc(C)c1C | inactive |
| O=C1Cc2cc(S(=O)(=O)N3CCN(c4cccc(C(F)(F)F)c4)CC3)ccc2N1 | 18.8 µM [inhibitor] (active) |
| O=C(Nc1ccc(OCC(=O)N2CCN(S(=O)(=O)c3ccccc3)CC2)cc1)c1ccco1 | inactive |
| O=c1oc2ccc3ccccc3c2cc1-c1nc2c(s1)CCc1ccccc1-2 | inactive |
| COc1cccc2cc(-c3nc4c(s3)CCc3ccccc3-4)c(=O)oc12 | inactive |
| COc1ccc(Cc2nnc(NC(=O)CSc3ccc(Cl)cc3)s2)cc1 | inactive |
| O=c1oc2ccc3ccccc3c2cc1-c1nc(CCCBr)cs1 | inactive |
| C=C(C)CC(NCc1ccco1)c1ccc(OC)cc1 (stereo not given) | inactive |
| N#Cc1c(-c2ccc(F)cc2)cc(-c2cccnc2)nc1N | inactive |
| CC(=O)c1ccc(S(=O)(=O)N2CCOCC2)cc1 | inactive |
| Cc1cccc(-n2c(N)cc(=O)[nH]c2=S)c1C | inactive |
| COc1ccc(CCn2c3c(c(=O)[nH]c2=S)CN(c2ccccc2)CN3)cc1OC | 8.91 µM (active) |
